Measured values taken from PubChem BioAssay.
Active and inactive are the calls of the source. Cut-off read from the data, not from the text of the source, unless noted: active = inhibition above about 80%; inactive = the rest.

Assays:
[1] = LFS_MB_P medulloblastoma growth inhibition, cell-based, chromothripsis tumors, cisplatin or BGB combos (AID 1671449); conditions: LFS_MB_P medulloblastoma cells;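 note: cells exposed for 96 hours; 0% = vehicle DMSO and 100% = killing by high DMSO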
[2] = HDN33 neuroblastoma growth inhibition, cell-based, chromothripsis tumors, cisplatin or BGB combos (AID 1671450); conditions: HDN33 neuroblastoma cells, stronger effect = higher value;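 note: cells exposed to compound for four days; 0% = vehicle DMSO and 100% = cell killing by high DMSO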
[3] = ICB984 medulloblastoma cell growth inhibition, synergistic combos for chromothripsis tumors, cisplatin or BGB combos (AID 1671451; call rule not given here;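 note: cells exposed for 96 hours before readout; 0% = vehicle DMSO and 100% = killing by high DMSO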); conditions: ICB984 medulloblastoma cells, drug combinations, stronger effect = higher value
[4] = LFS_MB_1R medulloblastoma cell growth inhibition, synergistic combos for chromothripsis tumors, cisplatin or BGB combos (AID 1671452); conditions: LFS_MB_1R medulloblastoma cells, stronger effect = higher value;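 note: cells exposed for 96 hours before readout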
[5] = HTB85 osteosarcoma cell growth inhibition, synergistic combos for chromothripsis tumors, BGB or cisplatin IC20 combos (AID 1671453); conditions: HTB85 osteosarcoma cells, drug combinations, stronger effect = higher value;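 note: cells exposed for 96 hours before readout; 0% = vehicle DMSO and 100% = high DMSO killing control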
[6] = CRL2098 osteosarcoma cell growth inhibition, synergistic combos for chromothripsis tumors, BGB or cisplatin IC20 combos (AID 1671454); conditions: CRL2098 osteosarcoma cells, drug combinations, stronger effect = higher value;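 note: cells exposed for 96 h before readout; 0% = vehicle DMSO and 100% = killing by high DMSO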
[7] = HD-MB03 medulloblastoma cell growth inhibition, synergistic combos for chromothripsis tumors, BGB or cisplatin IC20 combos (AID 1671455; in the data active = inhibition above about 83%;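 note: 0% = vehicle DMSO and 100% = high DMSO as cytotoxic control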); conditions: HD-MB03 medulloblastoma cells, stronger effect = higher value
[8] = UWB1.289 ovarian carcinoma cell growth inhibition, synergistic combos for chromothripsis tumors, BGB or cisplatin combos (AID 1671456); conditions: UWB1.289 ovarian carcinoma cells, stronger effect = higher value;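 note: cells exposed to compound for four days; 0% = vehicle DMSO and 100% = killing by high DMSO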
[9] = LFS_MB_2R medulloblastoma cell growth inhibition, synergistic combos for chromothripsis tumors, cisplatin combos (AID 1671457); conditions: LFS_MB_2R medulloblastoma cells, stronger effect = higher value;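 note: cells exposed to compound for four days before readout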
[10] = MDA-MB-436 breast carcinoma cell growth inhibition, synergistic combos for chromothripsis tumors, BGB or cisplatin combos (AID 1671458; call rule not given here;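 note: cells exposed for 96 hours; 0% = vehicle DMSO and 100% = killing by high DMSO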); conditions: MDA-MB-436 breast carcinoma growth inhibition, drug combinations, stronger effect = higher value
[11] = UWB1.289_BRCA1 ovarian cancer growth, cell-based, BGB or cisplatin combinations (AID 1671459); conditions: UWB1.289 BRCA1 ovarian carcinoma, drug combinations, stronger effect = higher value
[12] = human astrocyte viability loss, single and combined drugs, cytotoxicity control for chromothriptic childhood tumor combination screen, cell-based, BGB or cisplatin IC20 combos (AID 1671460); conditions: Human astrocytes, drug combinations, stronger effect = higher value;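 note: cells exposed to compounds for 96 hours before viability readout; 0% = vehicle and 100% = killing control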
[13] = growth inhibition of BT084 medulloblastoma cells, cell-based, ICGC_MB145, cisplatin and BGB IC40 combos (AID 1671461); conditions: drug combinations, stronger effect = higher value;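 note: cells exposed to drugs for 96 hours; 0% = vehicle DMSO and 100% = high DMSO full killing control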
[14] = growth inhibition of RCMB18 medulloblastoma cells, cell-based, cisplatin and BGB IC40 combos (AID 1671462); conditions: stronger effect = higher value;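 note: cells exposed to compound for four days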
[15] = growth inhibition of CRL1545 osteosarcoma cells, cell-based, cisplatin and BGB IC20 combos (AID 1671464); conditions: stronger effect = higher value;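 note: cells exposed to compound for 96 hours before readout; 0% = vehicle DMSO and 100% = high DMSO killing control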
[16] = measured here: combination with BGB IC40, at 0.05 µM
[17] = measured here: with BGB IC20 combination, at 0.5 µM
[18] = measured here: with cisplatin IC20 combination, at 0.5 µM
[19] = measured here: combination with cisplatin, at 0.5 µM
[20] = measured here: combination with cisplatin, at 5 µM

## Cn1cc(-c2cnn3c(N)c(Br)c([C@H]4CCCNC4)nc23)cn1
[1]; at 0.5 µM, stronger effect = higher value
  inhibition: 20.2% (inactive)
[1]; measured here: combination with BGB IC20, at 0.005 µM
  inhibition: -7.68%
[1]; measured here: combination with BGB IC40, at 0.005 µM
  inhibition: 93.8%
[1]; [16]
  inhibition: 11.8%
[1]; measured here: combination with cisplatin, at 0.5 µM, stronger effect = higher value
  inhibition: 10.2%
[1]; measured here: combination with cisplatin, at 5 µM, stronger effect = higher value
  inhibition: -24.2%
[2]; BGB combo, at 5 µM
  inhibition: 73.2%
[2]; at 0.5 µM
  inhibition: 22.3% (inactive)
[2]; cisplatin combo, at 5 µM
  inhibition: 83.7%
[2]; [17]
  inhibition: 9.52%
[2]; [18]
  inhibition: 28.6%
[2]; single agent, at 5 µM
  inhibition: 88.5%
[3]; BGB IC20 combo, at 0.005 µM
  inhibition: -13.9%
[3]; BGB IC40 combo, at 0.005 µM
  inhibition: -26.3%
[3]; BGB IC40 combo, at 0.05 µM
  inhibition: -14.6%
[3]; at 0.5 µM
  inhibition: -16.3% (inactive)
[3]; cisplatin combo, at 0.05 µM
  inhibition: -20.5%
[3]; cisplatin combo, at 0.5 µM
  inhibition: -27.1%
[3]; cisplatin combo, at 5 µM
  inhibition: -5.82%
[3]; measured here: 5 uM single agent, at 5 µM
  inhibition: -16.1%
[4]; at 0.5 µM
  inhibition: 2.92% (inactive)
[4]; [16]
  inhibition: -16.9%
[4]; [19]
  inhibition: 5.45%
[4]; [20]
  inhibition: -19.5%
[5]; at 0.5 µM
  inhibition: -14.3% (inactive)
[5]; measured here: with BGB IC20, at 0.5 µM
  inhibition: 4.42%
[5]; measured here: with BGB IC20, at 5 µM
  inhibition: 66.4%
[5]; measured here: with cisplatin IC20, at 0.5 µM
  inhibition: -18.4%
[5]; measured here: with cisplatin IC20, at 5 µM
  inhibition: 80.6%
[5]; single agent, at 5 µM
  inhibition: 52.9%
[6]; at 0.5 µM
  inhibition: -2.8% (inactive)
[6]; measured here: combination with BGB at IC20, at 0.5 µM
  inhibition: -24%
[6]; measured here: combination with cisplatin at IC20, at 0.5 µM
  inhibition: -3.06%
[7]; at 0.5 µM
  inhibition: 6.2% (inactive)
[7]; measured here: combo with BGB at IC20, at 0.5 µM
  inhibition: 2.25%
[7]; measured here: combo with cisplatin at IC20, at 0.5 µM
  inhibition: 17.7%
[8]; at 0.5 µM
  inhibition: 28.5% (inactive)
[8]; measured here: inhibition with BGB combination, at 0.05 µM
  inhibition: -6.38%
[8]; measured here: inhibition with cisplatin combination, at 0.05 µM
  inhibition: -4.25%
[9]; at 0.5 µM
  inhibition: -5.31% (inactive)
[9]; [19]
  inhibition: -14.4%
[9]; [20]
  inhibition: -6.17%
[10]; at 0.5 µM
  inhibition: 29.3% (inactive)
[10]; measured here: BGB combination, at 0.5 µM
  inhibition: 21.8%
[10]; measured here: BGB combination, at 5 µM
  inhibition: 53.4%
[10]; measured here: cisplatin combination, at 0.5 µM
  inhibition: 36.8%
[10]; measured here: cisplatin combination, at 5 µM
  inhibition: 73.3%
[11]; BGB combination, concentration series, at 5 µM
  inhibition: 103%
[11]; at 0.5 µM
  inhibition: 7.13% (inactive)
[11]; cisplatin combination, concentration series, at 5 µM
  inhibition: 119%
[12]; at 0.5 µM
  inhibition: -19% (inactive)
[12]; measured here: combo with BGB IC20, at 0.5 µM
  inhibition: -17.5%
[12]; measured here: combo with cisplatin IC20, at 0.5 µM
  inhibition: -30.9%
[13]; at 0.5 µM
  inhibition: 11% (inactive)
[13]; cisplatin combination, at 0.5 µM
  inhibition: 16.1%
[13]; cisplatin combination, at 5 µM
  inhibition: -105%
[13]; measured here: BGB IC40 combination 0.05 uM, at 0.05 µM
  inhibition: 5.34%
[13]; single agent, at 5 µM
  inhibition: 34.7%
[14]; at 0.5 µM
  inhibition: 4.28% (inactive)
[14]; cisplatin combo, at 5 µM
  inhibition: 22.7%
[14]; measured here: BGB IC40 combination, at 0.05 µM
  inhibition: -33.2%
[14]; [19]
  inhibition: -3.81%
[14]; single agent, at 5 µM
  inhibition: 47.3%
[15]; at 0.5 µM
  inhibition: 79.7% (inactive)
[15]; [17]
  inhibition: 73.9%
[15]; [18]
  inhibition: 82.3%
[15]; single agent, at 0.05 µM
  inhibition: 19%
[15]; single agent, at 5 µM
  inhibition: 92.3%
